For eight compounds, growth results are on record in PubChem BioAssay (NCI).

This is part of a sample that, as a whole, favours compounds with a hit. Of some 83,000 tested, about 20% had one in any assay.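 Method: cells in 96-well plates; compound added at one concentration; 48 h incubation; percent growth measured; values under 10 scored active.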 Values without a mark were called inactive. Active and inactive are the calls of the source.

Test systems include DU-145 prostate; K-562 leukemia; MALME-3M melanoma; MDA-MB-231 breast; RXF 393 renal; SF-268 CNS; SF-295 CNS; SF-539 CNS; UACC-257 melanoma; M14 melanoma; HCT-15 colon; HT29 colon; SNB-75 CNS; SNB-19 CNS; U251 CNS; PC-3 prostate; SK-MEL-5 melanoma; UACC-62 melanoma; LOX IMVI melanoma; SK-MEL-28 melanoma.
Common to all, as to test: NCI-60 one-dose screen, 48 h (100 = growth as untreated, 0 = no growth, -100 = all killed)
Holding throughout (conditions): 10 µM unless noted

With `CCCCCCCCCCCCCCCC1=NC(C)(C)CN1C(C)C`, the growth in the experiment on DU-145 prostate was 7.67% (active); with K-562 leukemia it was -50.3% (active); in the experiment on MALME-3M melanoma, -49% (active); in the experiment with MDA-MB-231 breast, -62.2% (active); in the experiment on RXF 393 renal, -68.9% (active); in the experiment on SF-268 CNS, -55.2% (active). Also, the growth in the experiment on SF-295 CNS was -48.1% (active); in the experiment on SF-539 CNS, -79.6% (active); in the experiment with UACC-257 melanoma, -31.2% (active); with M14 melanoma, -71.4% (active); in the experiment with HCT-15 colon, -63.5% (active); in the experiment with HT29 colon, -50% (active). For the same compound, the growth in the experiment on SNB-75 CNS was -13.4% (active); in the experiment with SNB-19 CNS, 42.6%; in the experiment with U251 CNS it was -67% (active); in the experiment on PC-3 prostate, -41.4% (active); in the experiment on SK-MEL-5 melanoma it was -86.1% (active); in the experiment on UACC-62 melanoma it was -75.5% (active). Moreover, the growth with LOX IMVI melanoma was -79.4% (active); in the experiment on SK-MEL-28 melanoma, -80% (active).
As to `CCN(CC)CCNC(=O)C(F)(F)C(F)(F)C(F)(F)F`, the growth in the experiment with DU-145 prostate was 115%; with K-562 leukemia, 109%; in the experiment with MALME-3M melanoma, 124%; with MDA-MB-231 breast, 104%; in the experiment on RXF 393 renal it was 98%; in the experiment on SF-268 CNS, 103%. In addition, the growth is 101% in the experiment on SF-295 CNS; 90.7% with SF-539 CNS; 111% in the experiment on UACC-257 melanoma; 97.7% in the experiment on M14 melanoma; 100% with HCT-15 colon; 115% with HT29 colon. Also, the growth in the experiment with SNB-75 CNS was 97.2%; with SNB-19 CNS it was 116%; with U251 CNS, 104%; in the experiment with PC-3 prostate, 96%; in the experiment with SK-MEL-5 melanoma it was 105%; in the experiment on UACC-62 melanoma, 107%. For the same compound, the growth with LOX IMVI melanoma is 104%; with SK-MEL-28 melanoma, 115%.
In the case of `Clc1ccc(-c2cnc3c(-c4ccnc(N5CCNCC5)c4)cnn3c2)cc1`, the growth in the experiment with DU-145 prostate was 27.6%; in the experiment with K-562 leukemia, -13.5% (active); with MALME-3M melanoma, -37.5% (active); in the experiment on MDA-MB-231 breast, -23.3% (active); in the experiment with RXF 393 renal it was -32.6% (active); in the experiment with SF-268 CNS it was -16.2% (active). The growth with SF-295 CNS was 34.9%; in the experiment on SF-539 CNS it was -82.4% (active); in the experiment with UACC-257 melanoma, -60% (active); with M14 melanoma it was -78.8% (active); in the experiment on HCT-15 colon it was -22.9% (active); in the experiment on HT29 colon, -7.81% (active). In addition, the growth is -68.6% (active) with SNB-75 CNS; 3.09% (active) in the experiment on SNB-19 CNS; -58.1% (active) with U251 CNS; 15.2% in the experiment on PC-3 prostate; 73.8% in the experiment on SK-MEL-5 melanoma; -66.8% (active) in the experiment with UACC-62 melanoma. For the same compound, the growth in the experiment with LOX IMVI melanoma is -80.9% (active); with SK-MEL-28 melanoma, -82.8% (active).
With `O=[N+]([O-])c1ccc(SSc2ccc([N+](=O)[O-])cc2Cl)c(Cl)c1`, the growth in the experiment on DU-145 prostate was 99.5%; in the experiment with K-562 leukemia it was 77.8%; with MALME-3M melanoma it was 90.8%; with MDA-MB-231 breast, 78.2%; in the experiment on RXF 393 renal, 120%; with SF-268 CNS, 103%. The growth in the experiment with SF-295 CNS is 97.2%; in the experiment on SF-539 CNS, 119%; in the experiment with UACC-257 melanoma it was 118%; with M14 melanoma it was 103%; in the experiment on HCT-15 colon, 105%; in the experiment on HT29 colon, 98.2%. Further, the growth was 84% in the experiment with SNB-75 CNS; 99.5% with SNB-19 CNS; 89.6% in the experiment with U251 CNS; 93.2% in the experiment on PC-3 prostate; 95.5% in the experiment on SK-MEL-5 melanoma; 79.7% with UACC-62 melanoma. The values for the growth in the experiment on LOX IMVI melanoma and in the experiment on SK-MEL-28 melanoma were 77.3% and 109%, respectively.
With `CCOC(OCC)c1cnc2nc(NC(C)=O)[nH]c(=O)c2n1`, the growth in the experiment with DU-145 prostate was 107%; with K-562 leukemia it was 104%; in the experiment with MALME-3M melanoma, 89.8%; with MDA-MB-231 breast it was 104%; in the experiment with RXF 393 renal, 110%; with SF-268 CNS, 112%. Also, the growth in the experiment on SF-295 CNS is 109%; in the experiment on SF-539 CNS it was 108%; in the experiment on UACC-257 melanoma it was 109%; in the experiment on M14 melanoma, 100%; with HCT-15 colon it was 98.7%; in the experiment on HT29 colon, 90.6%. In addition, the growth in the experiment on SNB-75 CNS was 91.5%; with SNB-19 CNS, 99.4%; with U251 CNS, 104%; with PC-3 prostate, 106%; in the experiment with SK-MEL-5 melanoma, 104%; with UACC-62 melanoma, 102%. Moreover, the growth with LOX IMVI melanoma is 100%; in the experiment with SK-MEL-28 melanoma, 105%.
`CCCCn1cnc2c(SCc3ccc([N+](=O)[O-])cc3)nc(N)nc21`: the growth was 123% in the experiment with DU-145 prostate; 59.8% in the experiment on K-562 leukemia; 130% with MALME-3M melanoma; 82.3% in the experiment with MDA-MB-231 breast; 106% in the experiment on RXF 393 renal; 84.4% in the experiment on SF-268 CNS. Also, the growth is 122% in the experiment on SF-295 CNS; 94.7% in the experiment on SF-539 CNS; 97.5% with UACC-257 melanoma; 106% in the experiment on M14 melanoma; 88.2% in the experiment on HCT-15 colon; 98.6% in the experiment on HT29 colon. The growth is 95.7% with SNB-75 CNS; 86% in the experiment on SNB-19 CNS; 90.6% with U251 CNS; 89.8% in the experiment on PC-3 prostate; 85.8% in the experiment with SK-MEL-5 melanoma; 80.4% in the experiment on UACC-62 melanoma. Besides, the growth is 88% in the experiment on LOX IMVI melanoma and 117% in the experiment on SK-MEL-28 melanoma.
For `N/C(=N\OC(=O)c1ccccc1)C(Cc1ccccc1)C(=O)NOC(=O)c1ccccc1` (stereo not given), the growth in the experiment with DU-145 prostate was 16.2%; in the experiment on K-562 leukemia, -6.89% (active); in the experiment on MALME-3M melanoma it was 59.2%; in the experiment on MDA-MB-231 breast, 70.7%; in the experiment with RXF 393 renal it was 53.4%; in the experiment on SF-268 CNS, 1.91% (active). Besides, the growth in the experiment on SF-295 CNS is -14.7% (active); in the experiment on SF-539 CNS, 13.6%; in the experiment on UACC-257 melanoma, 88.8%; in the experiment with M14 melanoma, 48.3%; in the experiment with HCT-15 colon, 33.2%; in the experiment with HT29 colon, 85.7%. For the same compound, the growth in the experiment with SNB-75 CNS is 4.73% (active); in the experiment on SNB-19 CNS, 56.8%; in the experiment with U251 CNS, -71% (active); in the experiment on PC-3 prostate, 43%; with SK-MEL-5 melanoma, 72.2%; in the experiment with UACC-62 melanoma it was 71.2%. The growth is -81.2% (active) with LOX IMVI melanoma and 89.6% in the experiment on SK-MEL-28 melanoma.
Take `COc1cc(NCCC2CCCCN2)c2ncccc2c1OC` (stereo not given): the growth was 87.5% in the experiment with DU-145 prostate; 64.7% in the experiment on K-562 leukemia; 134% with MALME-3M melanoma; 74.2% in the experiment with MDA-MB-231 breast; 111% in the experiment with RXF 393 renal; 92.9% in the experiment with SF-268 CNS. Also, the growth with SF-295 CNS is 110%; with SF-539 CNS, 92%; in the experiment with UACC-257 melanoma it was 66.3%; in the experiment with M14 melanoma, 92.1%; in the experiment on HCT-15 colon it was 86.1%; with HT29 colon it was 73.7%. The growth in the experiment with SNB-75 CNS was 156%; in the experiment on SNB-19 CNS, 91.8%; in the experiment on U251 CNS, 33.5%; with PC-3 prostate, 68.2%; with SK-MEL-5 melanoma, 77.8%; with UACC-62 melanoma, 81.1%. For the same compound, the growth is 15% in the experiment with LOX IMVI melanoma and 107% with SK-MEL-28 melanoma.
